# RecA splice inh: Mtb RecA intein splicing inhibitors, primary screen, biochemical, fluorescence, HTS; Protein RecA (Mycobacterium tuberculosis (strain ATCC 25618 / H37Rv)), P9WHJ3; cell-free RecA intein splicing; inhibition, % (no concentration beside the values); 290,000 tested, 0.75% active; in the data active = inhibition above about 30%; inconclusive = no clear call, values can overlap the other calls
# Mtb UGM inh: M. tuberculosis UGM enzyme inhibitors, primary screen, biochemical, fluorescence polarization, single point; UDP-galactopyranose mutase (Mycobacterium tuberculosis (strain ATCC 25618 / H37Rv)), …; AID 504406, 2011; inhibition, % at 10 µM; 320,000 tested, 0.06% active; purified UGM, fluorescence polarization probe displacement; in the data active = inhibition above about 10%, passing the limit was not always enough; inconclusive = no clear call, values can overlap the other calls
# GDH-TPI counter: GDH-TPI coupling enzyme inhibitors, primary screen, artefact control for M. tuberculosis FBA inhibitor project, biochemical, absorbance, full deck; GDH-TPI coupled enzyme counterscreen, NADH absorbance; inhibition, % at 4.8 µM; 360,000 tested, 1.2% active; in the data active = inhibition above about 30%
# Mtb betalactam: beta-lactam sensitization of Mtb H37Rv, H37Rv. 330,000 tested, 0.27% active. inhibition, % at 25 µM. AID 434955, 2010. M. tuberculosis H37Rv growth with meropenem, percent inhibition;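 note: growth measured after seven days incubation then overnight dye step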
# Rv3671c inh: Rv3671c serine protease inhibitors, primary screen, biochemical, fluorescence polarization, M. tuberculosis H37Rv | inhibition, % at 5.96 µM | 320,000 tested, 0.048% active | AID 2606, 2010; in the data active = inhibition above about 38%;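 note: extracellular domain of Rv3671c used as enzyme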
# Mtb FBA inh: Mtb FBA enzyme inhibitors, primary screen, biochemical, fluorescence, strain H37Rv. 360,000 tested, 2.3% active. AID 588726, 2011. purified M. tuberculosis FBA, fluorescence read-out. inhibition, % at 1 µM. Fructose-bisphosphate aldolase (Mycobacterium tuberculosis (strain ATCC 25618 / H37Rv)), …; in the data active = inhibition above about 27%
# Target sequence (P9WQA3 whole entry, looked up): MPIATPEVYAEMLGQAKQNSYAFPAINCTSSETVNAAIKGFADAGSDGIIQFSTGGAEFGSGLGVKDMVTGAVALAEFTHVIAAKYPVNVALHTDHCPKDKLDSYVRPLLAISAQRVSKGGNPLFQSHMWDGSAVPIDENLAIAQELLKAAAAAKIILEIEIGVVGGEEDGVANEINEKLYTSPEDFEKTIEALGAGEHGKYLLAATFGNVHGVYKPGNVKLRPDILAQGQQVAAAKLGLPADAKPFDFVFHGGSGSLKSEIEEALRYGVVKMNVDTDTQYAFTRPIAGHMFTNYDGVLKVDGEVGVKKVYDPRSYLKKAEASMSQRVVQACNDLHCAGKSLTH
# GFP chromo cs: counter-screen: blocks GFP chromophore formation, dose response, counter-screen, biochemical, fluorescence, homogeneous; EC50, µM; shares compounds with RecA splice inh; cell-free GFP chromophore formation; 2,100 tested, 83% active
# Hits are given with their value; 0 = inactive; ? = inconclusive; - = not tested or not shown. Compounds with a hit are over-represented: about 4% of the library has one in this group of screens. Unless noted, the rule behind the calls is not given here.
SMILES,RecA splice inh,Mtb UGM inh,GDH-TPI counter,Mtb betalactam,Rv3671c inh,Mtb FBA inh,GFP chromo cs
CC(=O)Nc1ccc(S(=O)(=O)/N=C2\C(=O)c3ccccc3C([O-])=C2n2cc[n+](-c3ccccn3)c2)cc1,85.3,0,0,0,0,0,6.15
CC(=O)NCCNc1nc(NCC2CC2)nc2cc(-c3ccccc3)sc12,-,-,0,-,-,0,-
O=C(O)c1cccc(Cn2c(Cl)c(/C=N/Nc3ccccc3)sc2=O)c1,30,0,0,0,0,0,0
CCOc1ccccc1C1C(C#N)=C(N)Nc2onc(-c3ccccc3)c21 (stereo unspecified),78.1,0,0,0,0,0,16.2
COc1ccccc1N1CCN(CC(=O)c2c(C)[nH]c3cc(C)ccc23)CC1,0,0,0,0,0,0,0
NS(=O)(=O)c1ccc2nc(NC(=O)Nc3ccc(F)cc3)sc2c1,0,0,0,0,0,0,-
CCOC(=O)c1c(CC(C)C)csc1NC(=O)CCl,51.7,0,0,0,0,0,0
CC1=NN(c2ccccc2)C(=O)C1/C=C1\C(=O)NC(=O)N(c2ccc(C)c(C)c2)C1=O (stereo unspecified),41,0,0,0,0,0,16
Cc1ccc(-n2nc(C)c3c2OC(N)=C(C#N)C3c2cccs2)cc1 (stereo unspecified),65.2,0,0,0,0,0,4.99
[O-]C1=N/[N+](=C/c2ccccc2Cl)CC1,70,0,0,0,0,0,17
Cc1ccc(OCC(=O)N2CCC3(CC2)CC(=O)c2ccccc2O3)cc1,0,0,0,0,0,0,-
CC1=NN(c2ccccc2)C(=O)/C1=C/c1cccc(C)c1,92.5,0,0,0,0,0,2.26
N#CC1=C(N)Oc2nc(-c3ccccc3)[nH]c2C1c1cccnc1 (stereo unspecified),77.5,0,0,0,0,0,22.7
N#CC1=C(N)Oc2n[nH]c(-c3cccs3)c2C1c1cccnc1 (stereo unspecified),69,0,0,0,0,0,0
COc1ccc(NC(=O)c2cc(C3CCCCN3S(=O)(=O)c3c(C)noc3C)on2)c(C)c1 (stereo unspecified),-,-,0,-,-,0,-
Cc1ccc(Sc2ncnc3onc(C)c23)cc1,41,0,0,0,0,0,0
CCC(C)(C)NC(=O)C(c1cccc(OC)c1OC)N(C(=O)CCC(=O)Nc1cc(C)on1)C(C)C (stereo unspecified),0,0,0,0,0,0,-
Cc1cc(C)cc(OC(C)C(=O)Nc2ccc(S(=O)(=O)Nc3cc(C)nc(C)n3)cc2)c1 (stereo unspecified),0,0,0,0,0,0,-
CCOc1ccc(N(C(=O)c2snc(C(N)=O)c2N)C(C(=O)NCC2CCCO2)c2ccc(C)o2)cc1 (stereo unspecified),0,-,0,-,-,0,-
CC(=O)c1cccc2c(O)c(C3=Nc4ccccc4C3=O)[nH]c12,41,0,0,0,0,0,4.6
C[C@H]1CN([C@@H](C)CO)C(=O)CCCn2nncc2CO[C@H]1CN(C)C(=O)Cc1ccccc1,-,-,0,-,-,0,-
CCOC(=O)C(=O)NCC(c1cccs1)S(=O)(=O)c1ccc(F)cc1 (stereo unspecified),0,0,0,0,0,0,-
COc1ccc(N(C(=O)CCl)C(C(=O)NCCc2ccccc2)c2cccs2)cc1 (stereo unspecified),75.8,0,0,0,0,0,1.71
C/C(=N/NC(=O)c1ccncc1)c1ccccc1,0,0,0,0,0,0,-
Oc1ccc(N=Cc2ccc(OCc3ccccc3)cc2)cc1,46,0,0,0,0,0,0
SMILES,RecA splice inh,Mtb UGM inh,GDH-TPI counter,Mtb betalactam,Rv3671c inh,Mtb FBA inh,GFP chromo cs
CCC(CC)N1CCN(C(=O)c2cc(OC)c(OC)c(OC)c2)CC1,0,0,0,0,0,0,-
Cc1ccccc1N(CC(=O)N/N=C/c1ccccc1Cl)C(=O)c1ccccc1,0,0,0,0,0,0,-
CC(C)Cc1nc(NCCN2CCOCC2)c(C#N)c2c1COC(C)(C)C2,0,0,0,0,0,0,-
O=c1[nH]c(Nc2ccccn2)cc2ccccc12,71.6,0,0,0,0,132.3,0
Cc1ccc(N2C(N)=NC(N)=NC2(C)C)c(C)c1,0,0,0,0,0,0,-
COC(=O)c1[nH]c2c(c1C)C(=O)CC(c1cccc(OC)c1)C2 (stereo unspecified),0,0,0,0,0,0,-
O=C(CCn1ccnc1)Nc1cc(Cl)ccc1O,0,0,0,0,0,0,-
Cc1ccc(CN2CCSc3ccc(C(=O)NC4CCN(Cc5ccccc5)CC4)cc32)cc1,0,0,0,0,0,0,-
Nc1scc2c(C(=O)N/N=C/c3ccc(Cl)cc3)nn(-c3ccccc3)c(=O)c12,63,0,0,0,0,0,16
CC(C)CC1NC(C(=O)O)Cc2c1[nH]c1ccccc21 (stereo unspecified),0,0,0,0,0,0,-
Cc1nn(Cc2ccccc2)c2c1C(c1ccco1)C(C#N)=C(N)O2 (stereo unspecified),55,0,0,0,0,0,23
Cc1ccc(NC(=O)c2nc(S(=O)(=O)Cc3ccccc3)ncc2Cl)cc1,66,0,0,0,0,0,40
COCCNc1nc(Nc2ccc(C)cc2C)c2sccc2n1,-,-,0,-,-,0,-
CC[n+]1ccc2cc(OC)c(OC)cc2c1Cc1ccc(OC)c(OC)c1,51,0,0,0,0,0,0
CCCc1nn(C)c2c1C(c1ccncc1)C(C#N)=C(N)O2 (stereo unspecified),64.3,0,0,0,0,0,29.5
COC(=O)c1cc([N+](=O)[O-])c(-n2ccnc2)c([N+](=O)[O-])c1,71,0,0,0,0,0,11
CN(C)C(=O)c1cn(-c2ccccc2)nc1-c1cc2ccccc2o1,0,0,0,0,0,0,-
CCC(C)[C@@H](NC(=O)OC(C)(C)C)c1nnc(S(=O)(=O)Cc2cccc(C)c2)o1 (stereo partly specified),37,-,0,-,-,0,31
O=C(CCl)N(C/C=C/c1ccccc1)c1ccc2c(c1)OCCO2,85,0,0,0,0,0,3
O=C(Nc1ccc(N2CCOCC2)cc1)Nc1ccc2nsnc2c1,54.3,0,0,0,0,0,0
Cc1nn(Cc2ccccc2)c2c1C(c1ccncc1)C(C#N)=C(N)O2 (stereo unspecified),67,0,0,0,0,0,18
Cc1ccccc1CN1CCN(c2nc3ccccc3s2)CC1,0,0,0,0,0,0,-
O=C(OC1CO[C@H]2O[C@@H]1[C@H](OC(=O)c1ccccc1)[C@H]2OC(=O)c1ccccc1)c1ccccc1 (stereo partly specified),0,0,0,0,0,0,-
CC1=NN(c2ccc(Cl)cc2)C(=O)C1,95.9,0,0,0,0,0,3.45
O=C1CC(NS(=O)(=O)c2ccccc2F)CN1c1ccc2c(c1)OCCO2 (stereo unspecified),0,0,0,0,0,0,-
O=C(NC1(O)C(=O)c2ccccc2C1=O)c1ccc(C(F)(F)F)cc1,0,0,0,0,0,0,-
Cc1ccc(N2C(=O)C(Cl)=C(N3CCOCC3)C2=O)c(C)c1,60,0,0,0,0,0,11
O=C1c2cccc3cccc(c23)C(=O)N1c1ccncc1,-,0,0,0,0,0,-
COc1ccc(/C=C2/C(=O)N(c3ccccc3)N=C2C)cc1OC,43.5,0,0,0,-,0,9.04

# Bioassay records from PubChem BioAssay.
